Here are results for seven compounds from PubChem BioAssay (EPA / NIEHS).

Activity calls are given as the source filed them. The calls were made as follows: active = hit-call score of the fitted dose curve at least 0.9, where 1 is the maximum; inactive = score below 0.9.

The nature of assay [1]: ATG_GRE_CIS: Attagene CIS-FACTORIAL HepG2 Assay for human Glucocorticoid Response Elements (GRE) (AID 2282947). The settings on record: HepG2 GRE cis-reporter, Attagene multiplex mRNA; actives raise or lower the signal. The method in brief:
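Read-out: fluorescent reporter-transcript fragments separated by capillary electrophoresis after RT-PCR. Transiently transfected HepG2 cells carrying cis-element-driven reporter units were dosed for 24 h; gain or loss of signal fitted against DMSO control.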

A short description of assay [2]: ATG_ISRE_CIS: Attagene CIS-FACTORIAL HepG2 Assay for human Interferon Regulatory Factor 1 (IRF1) binding to an Interferon-Stimulated Response Element (ISRE) (AID 2282948). Particulars: HepG2 ISRE cis-reporter (Attagene), mRNA transcription readout; actives raise or lower the signal. Put shortly: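 Multiplexed mRNA reporter readout in human liver HepG2 cells: cis-element-driven reporters transfected, compound added for 24 h, transcripts amplified, fluorescently labelled and sized by capillary electrophoresis; curve fitting bidirectional against DMSO.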

Assay [3] in a line: ATG_M_32_CIS: Attagene CIS-FACTORIAL HepG2 Assay for M32 Transcription Factor (Internal Marker) (AID 2282949).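 Also: background control marker of the multiplexed CIS panel rather than a real target.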 The settings on record: HepG2 Attagene cis-factorial M32 reporter, mRNA; actives raise or lower the signal. The method in brief:
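Using DMSO as baseline, bidirectional curve fits were applied to reporter mRNA signals. These came from transiently transfected HepG2 cells exposed for 24 h, with RNA analysed by RT-PCR, FAM primer extension, HpaI digestion and CE.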

A short description of assay [4]: ATG_M_06_CIS: Attagene CIS-FACTORIAL HepG2 Assay for M06 Transcription Factor (Internal Marker) (AID 2282950). Particulars: HepG2 Attagene CIS-FACTORIAL M06 internal marker reporter; actives raise or lower the signal. Put shortly: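 One of many multiplexed endpoints: HepG2 reporter mRNA after 24 h dosing, detected by RT-PCR and capillary electrophoresis fluorescence; gain or loss of signal analysed against DMSO.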

Assay [5] concerns the target Hypoxia-inducible factor 1-alpha (Homo sapiens) (UniProt Q16665). The assay can be described thus: ATG_HIF1a_CIS: Attagene CIS-FACTORIAL HepG2 Assay for human Hypoxia Inducible Factor 1 (HIF1A) (AID 2282951). Particulars: HepG2 Attagene cis-factorial HIF1a reporter transcription; actives raise or lower the signal. Put shortly: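 RT-PCR/capillary electrophoresis fluorescence readout of reporter transcripts from endogenous-TF-driven cis elements in transfected HepG2 cells, 24 h exposure; activity fitted in both directions against DMSO controls.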

Assay [6] addresses Hepatocyte nuclear factor 6 (Homo sapiens) (UniProt Q9UBC0). The assay can be described thus: ATG_HNF6_CIS: Attagene CIS-FACTORIAL HepG2 Assay for human Hepatocyte Nuclear Factor 6 (HNF6) (AID 2282952). The settings on record: HepG2 Attagene cis-factorial HNF6 reporter transcription; actives raise or lower the signal. The method in brief: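 Using cis-element reporters in HepG2 liver cells, the assay tracks endogenous factor-driven transcription 24 h post-dosing. Signal comes from 6-FAM-labelled, HpaI-digested RT-PCR fragments, with gain or loss scored against DMSO.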

In assay [7] the target is Heat shock factor protein 1 (Homo sapiens) (UniProt Q00613). The assay can be described thus: ATG_HSE_CIS: Attagene CIS-FACTORIAL HepG2 Assay for human Heat Shock Transcription Factor 1 (HSE) (AID 2282953). The settings on record: HepG2 HSE cis-reporter, Attagene RNA transcription; actives raise or lower the signal. Put shortly:
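Using HepG2 with transfected cis-driven reporter constructs, compound effects on endogenous factor activity are scored as reporter mRNA change at 24 h. Detection: RT-PCR, HpaI digestion, capillary electrophoresis; bidirectional fitting to DMSO.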

A short description of assay [8]: ATG_MRE_CIS: Attagene CIS-FACTORIAL HepG2 Assay for human Metal Responsive Element (MRE) (AID 2282954). The settings on record: HepG2 MRE cis-reporter transcription, Attagene multiplex; actives raise or lower the signal. The method in brief: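 RT-PCR/capillary electrophoresis readout of reporter mRNA, 24 h post-dosing, in HepG2 cells transfected with multiplexed cis-regulated reporter constructs. Gain or loss of signal fitted bidirectionally against DMSO baseline.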

Assay [9] is described as follows: ATG_PBREM_CIS: Attagene CIS-FACTORIAL HepG2 Assay for human Phenobarbital-responsive Enhancer Module (PBREM) (AID 2282955). The settings on record: HepG2 PBREM cis-reporter, Attagene multiplexed transcription; actives raise or lower the signal. The method in brief:
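Reporter mRNA read by RT-PCR, 6-FAM primer extension, HpaI digestion and capillary electrophoresis. Transfected HepG2 cells, 24 h compound exposure. Gain or loss of signal fitted bidirectionally relative to DMSO baseline.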

Assay [10] concerns the target Paired box protein Pax-6 (Homo sapiens) (UniProt P26367). The assay can be described thus: ATG_Pax6_CIS: Attagene CIS-FACTORIAL HepG2 Assay for human Paired Box 6 (PAX6) (AID 2282956). Particulars: HepG2 CIS-FACTORIAL PAX6 reporter transcription, RNA readout; actives raise or lower the signal. Put shortly:
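Fluorescent RT-PCR products separated by capillary electrophoresis report PAX6-linked promoter mRNA in HepG2 cells 24 h post-dose. Curves fitted bidirectionally, DMSO as negative control.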

The nature of assay [11]: ATG_PXRE_CIS: Attagene CIS-FACTORIAL HepG2 Assay for human Pregnane X Receptor Element (PXRE) (AID 2282957). The settings on record: HepG2 Attagene CIS-FACTORIAL PXRE reporter, mRNA; actives raise or lower the signal. The method in brief: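 Using HepG2 transfected with multiple reporter transcription units, endogenous factor-driven transcription was scored as reporter mRNA after 24 h exposure.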

The nature of assay [12]: ATG_PPRE_CIS: Attagene CIS-FACTORIAL HepG2 Assay for human Peroxisome Proliferator-activated Response Element (PPRE) (AID 2282958). The settings on record: HepG2 PPRE cis-element reporter, Attagene transcription factor profiling; actives raise or lower the signal. The method in brief: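 Read-out: fluorescent reporter mRNA fragments resolved by capillary electrophoresis after RT-PCR. HepG2 cells carried transiently transfected PPRE-driven cis reporter constructs and were dosed for 24 h; gain or loss of signal fitted relative to DMSO.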

Assay [13] can be described thus: ATG_Sox_CIS: Attagene CIS-FACTORIAL HepG2 Assay for human SRY-box transcription factor (SOX) (AID 2282960). Particulars: HepG2 Attagene cis-factorial SOX reporter, mRNA; actives raise or lower the signal. Put shortly:
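Read-out: fluorescent RT-PCR products of SOX1-linked reporter transcripts resolved by capillary electrophoresis, fitted bidirectionally against DMSO. Transiently transfected HepG2 cells, 24 h after chemical exposure, endogenous transcription factor activity.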

For assay [14], the target named is Transcription factor Sp1 (Homo sapiens) (UniProt P08047). The assay can be described thus: ATG_Sp1_CIS: Attagene CIS-FACTORIAL HepG2 Assay for human Specificity Protein 1 (Sp1) (AID 2282961). The settings on record: HepG2 Sp1 cis-reporter transcription, actives raise or lower the signal. The method in brief: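 Read-out: fluorescence of 6-FAM-labeled, HpaI-digested RT-PCR products separated by capillary electrophoresis. HepG2 cells carried transfected cis-element reporter units and were exposed to chemicals for 24 h; gain or loss of signal fitted relative to DMSO.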

Assay [15] is described as follows: ATG_SREBP_CIS: Attagene CIS-FACTORIAL HepG2 Assay for human Sterol Regulatory Element Binding (SREBP) (AID 2282962). The settings on record: HepG2 Attagene cis-factorial SREBP reporter, mRNA; actives raise or lower the signal. Put shortly: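 Endogenous factor activity is measured in HepG2 through multiplexed reporter units under cis-element control. Following a 24 h incubation, reporter transcripts are reverse-transcribed, PCR-amplified and sized by capillary electrophoresis; activity is fitted in both directions relative to DMSO.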

The target of assay [16] is Signal transducer and activator of transcription 3 (Homo sapiens) (UniProt P40763). The assay can be described thus: ATG_STAT3_CIS: Attagene CIS-FACTORIAL HepG2 Assay for human Signal Transducer and Activator of Transcription 3 (STAT3) (AID 2282963). The settings on record: HepG2, Attagene cis-factorial STAT3 reporter transcription; actives raise or lower the signal. Put shortly:
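Readout: fluorescent reporter mRNA fragments resolved by capillary electrophoresis. Setup: HepG2 transfected with MRTUs reporting endogenous transcription-factor activity, dosed 24 h. Gain or loss of signal fitted bidirectionally against DMSO control.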

Assay [17] in a line: ATG_TA_CIS: Attagene CIS-FACTORIAL HepG2 Assay for human TA Basal Promoter (AID 2282964). The settings on record: HepG2 Attagene CIS-factorial TA basal promoter reporter; actives raise or lower the signal. Put shortly:
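Transient MRTU transfection of HepG2 preceded 24 h compound exposure. Reporter mRNA levels were then read by RT-PCR with capillary electrophoresis, and this background-control endpoint was fitted bidirectionally to DMSO.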

Assay [18] can be described thus: ATG_RORE_CIS: Attagene CIS-FACTORIAL HepG2 Assay for human RAR-related Orphan Receptor Element (RORE) (AID 2282959). The settings on record: HepG2 Attagene cis-factorial RORE reporter, mRNA; actives raise or lower the signal. The method in brief: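 Readout: fluorescent reporter mRNA by RT-PCR plus capillary electrophoresis, 24 h after dosing transfected HepG2 cells. Endogenous transcription factor activity on a cis promoter element is measured. Gain or loss of signal fitted against DMSO.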

Sequence of Transcription factor Sp1 (Homo sapiens) (P08047 whole entry, looked up): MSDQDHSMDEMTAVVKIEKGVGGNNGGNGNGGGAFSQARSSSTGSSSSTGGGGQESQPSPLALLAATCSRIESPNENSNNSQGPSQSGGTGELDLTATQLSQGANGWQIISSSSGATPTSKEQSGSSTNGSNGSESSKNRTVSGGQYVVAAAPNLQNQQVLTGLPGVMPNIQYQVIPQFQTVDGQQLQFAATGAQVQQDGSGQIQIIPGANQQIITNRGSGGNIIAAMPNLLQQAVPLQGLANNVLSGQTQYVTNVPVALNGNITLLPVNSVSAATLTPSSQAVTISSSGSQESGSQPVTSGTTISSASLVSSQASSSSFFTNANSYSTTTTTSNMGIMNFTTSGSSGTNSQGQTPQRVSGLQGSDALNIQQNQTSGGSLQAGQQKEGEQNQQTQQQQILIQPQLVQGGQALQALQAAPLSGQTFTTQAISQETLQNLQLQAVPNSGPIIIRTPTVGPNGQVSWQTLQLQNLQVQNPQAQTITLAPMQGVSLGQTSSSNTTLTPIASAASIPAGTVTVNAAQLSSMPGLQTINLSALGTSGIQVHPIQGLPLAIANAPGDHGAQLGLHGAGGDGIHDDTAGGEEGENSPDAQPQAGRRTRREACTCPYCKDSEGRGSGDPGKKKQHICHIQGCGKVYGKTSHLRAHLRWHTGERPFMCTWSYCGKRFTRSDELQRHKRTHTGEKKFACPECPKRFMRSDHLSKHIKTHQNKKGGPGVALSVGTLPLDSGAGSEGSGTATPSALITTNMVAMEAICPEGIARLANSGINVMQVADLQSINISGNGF
Sequence of Hypoxia-inducible factor 1-alpha (Homo sapiens) (Q16665 whole entry, looked up): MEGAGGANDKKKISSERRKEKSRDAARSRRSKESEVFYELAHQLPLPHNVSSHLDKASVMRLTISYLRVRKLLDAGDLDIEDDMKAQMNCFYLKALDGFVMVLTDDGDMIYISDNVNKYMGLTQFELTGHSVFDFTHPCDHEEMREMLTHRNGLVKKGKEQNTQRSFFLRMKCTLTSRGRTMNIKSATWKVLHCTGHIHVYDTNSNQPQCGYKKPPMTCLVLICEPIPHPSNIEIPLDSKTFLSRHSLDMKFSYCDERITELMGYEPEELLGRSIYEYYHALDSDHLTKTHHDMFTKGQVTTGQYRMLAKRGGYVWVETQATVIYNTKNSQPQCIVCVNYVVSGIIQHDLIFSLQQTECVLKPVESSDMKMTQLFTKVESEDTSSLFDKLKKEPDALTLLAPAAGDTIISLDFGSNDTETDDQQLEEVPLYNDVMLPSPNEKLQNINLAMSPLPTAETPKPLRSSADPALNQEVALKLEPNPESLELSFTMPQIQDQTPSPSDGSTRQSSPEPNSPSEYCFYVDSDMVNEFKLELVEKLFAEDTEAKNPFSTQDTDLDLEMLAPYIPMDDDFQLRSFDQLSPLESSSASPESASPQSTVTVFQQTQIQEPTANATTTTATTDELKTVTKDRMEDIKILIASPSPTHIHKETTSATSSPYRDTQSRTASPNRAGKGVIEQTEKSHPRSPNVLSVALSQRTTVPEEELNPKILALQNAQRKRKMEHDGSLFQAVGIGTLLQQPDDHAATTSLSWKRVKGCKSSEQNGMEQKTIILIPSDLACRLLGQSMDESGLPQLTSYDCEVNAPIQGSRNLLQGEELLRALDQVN
Sequence of Signal transducer and activator of transcription 3 (Homo sapiens) (P40763 whole entry, looked up, the tested form may be a part): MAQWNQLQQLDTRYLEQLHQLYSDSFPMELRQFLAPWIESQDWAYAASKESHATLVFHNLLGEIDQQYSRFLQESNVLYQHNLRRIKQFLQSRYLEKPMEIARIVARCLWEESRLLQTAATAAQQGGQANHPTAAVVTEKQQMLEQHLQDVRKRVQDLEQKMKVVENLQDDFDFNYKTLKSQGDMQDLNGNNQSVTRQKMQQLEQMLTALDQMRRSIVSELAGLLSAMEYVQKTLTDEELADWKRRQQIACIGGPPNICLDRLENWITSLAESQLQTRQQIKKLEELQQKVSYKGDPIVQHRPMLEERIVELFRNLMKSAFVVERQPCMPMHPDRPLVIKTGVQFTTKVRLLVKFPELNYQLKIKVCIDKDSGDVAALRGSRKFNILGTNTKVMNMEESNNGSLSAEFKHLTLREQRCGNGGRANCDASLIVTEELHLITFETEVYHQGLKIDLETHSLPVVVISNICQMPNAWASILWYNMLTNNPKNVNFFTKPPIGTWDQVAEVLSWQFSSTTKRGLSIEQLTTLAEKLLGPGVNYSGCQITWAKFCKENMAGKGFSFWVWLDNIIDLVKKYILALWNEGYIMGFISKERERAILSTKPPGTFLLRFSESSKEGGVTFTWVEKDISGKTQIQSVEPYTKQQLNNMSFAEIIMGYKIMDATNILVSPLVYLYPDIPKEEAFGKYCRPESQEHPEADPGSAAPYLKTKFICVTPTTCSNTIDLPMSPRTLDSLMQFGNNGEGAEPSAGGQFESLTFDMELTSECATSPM
Sequence of Heat shock factor protein 1 (Homo sapiens) (Q00613 whole entry, looked up): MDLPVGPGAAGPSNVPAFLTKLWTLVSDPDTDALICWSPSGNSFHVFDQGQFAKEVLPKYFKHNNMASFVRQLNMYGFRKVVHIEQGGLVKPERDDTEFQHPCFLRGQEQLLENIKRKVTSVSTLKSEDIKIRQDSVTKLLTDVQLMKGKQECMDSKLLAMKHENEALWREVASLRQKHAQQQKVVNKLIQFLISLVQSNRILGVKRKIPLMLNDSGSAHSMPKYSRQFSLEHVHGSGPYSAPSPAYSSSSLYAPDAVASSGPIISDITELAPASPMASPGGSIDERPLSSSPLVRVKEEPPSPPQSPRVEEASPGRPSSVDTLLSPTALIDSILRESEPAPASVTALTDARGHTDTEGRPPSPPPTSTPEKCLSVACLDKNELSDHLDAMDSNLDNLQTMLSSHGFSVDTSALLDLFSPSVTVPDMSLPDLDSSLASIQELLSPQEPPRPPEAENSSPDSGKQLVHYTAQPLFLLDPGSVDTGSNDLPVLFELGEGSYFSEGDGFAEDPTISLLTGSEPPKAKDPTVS
Sequence of Hepatocyte nuclear factor 6 (Homo sapiens) (Q9UBC0 whole entry, looked up, the tested form may be a part): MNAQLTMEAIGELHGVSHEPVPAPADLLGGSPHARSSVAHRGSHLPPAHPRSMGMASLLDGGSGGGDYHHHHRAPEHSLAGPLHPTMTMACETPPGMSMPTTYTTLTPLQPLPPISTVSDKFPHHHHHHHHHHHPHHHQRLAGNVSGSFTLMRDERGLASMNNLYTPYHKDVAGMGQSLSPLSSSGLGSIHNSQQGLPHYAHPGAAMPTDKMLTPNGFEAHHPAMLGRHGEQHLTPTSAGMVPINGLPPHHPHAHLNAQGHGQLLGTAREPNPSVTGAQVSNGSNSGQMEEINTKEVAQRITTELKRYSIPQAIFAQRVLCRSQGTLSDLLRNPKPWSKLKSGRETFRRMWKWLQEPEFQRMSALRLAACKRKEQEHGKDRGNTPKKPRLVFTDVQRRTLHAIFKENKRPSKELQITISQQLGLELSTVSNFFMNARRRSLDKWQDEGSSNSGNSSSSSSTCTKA
Sequence of Paired box protein Pax-6 (Homo sapiens) (P26367 whole entry, looked up): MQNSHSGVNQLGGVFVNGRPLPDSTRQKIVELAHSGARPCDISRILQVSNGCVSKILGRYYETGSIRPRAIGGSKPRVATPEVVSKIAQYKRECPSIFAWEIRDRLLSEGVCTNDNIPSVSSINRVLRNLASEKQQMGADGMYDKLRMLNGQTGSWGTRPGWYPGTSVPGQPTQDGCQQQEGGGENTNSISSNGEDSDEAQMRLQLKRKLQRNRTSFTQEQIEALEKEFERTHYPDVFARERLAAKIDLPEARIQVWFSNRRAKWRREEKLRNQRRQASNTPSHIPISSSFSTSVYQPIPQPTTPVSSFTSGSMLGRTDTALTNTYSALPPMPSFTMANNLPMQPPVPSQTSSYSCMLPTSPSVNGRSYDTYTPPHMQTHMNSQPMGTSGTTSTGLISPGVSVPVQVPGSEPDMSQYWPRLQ

With `CC(C)(C)c1cc(O)c(C(C)(C)C)cc1O`, the result in assay [1], in [4], in [5], in assay [6], in assay [11] and in assay [16] was inactive. In addition, the AC50 in assay [2] was 114 µM (active); in assay [3] it was 40.6 µM (active); in assay [7], 64.3 µM (active); in [8], 39.2 µM (active); in [9], 61.6 µM (active); in assay [10], 34.3 µM (active). In addition, the AC50 was 30.9 µM (active) in assay [12]; 114 µM (active) in [13]; 65.5 µM (active) in [14]; 7.79 µM (active) in assay [15]; 42.2 µM (active) in assay [17].

With `COc1ccc2c(c1)c(CC(=O)O)c(C)n2C(=O)c1ccc(Cl)cc1`, the result in assay [1], in assay [2], in assay [3], in assay [4], in [5] and in [6] was inactive. The compound was called inactive in assay [7], in assay [8], in assay [9], in assay [10], in [11] and in assay [14]. Moreover, the outcome in [15], in [16] and in assay [17] was inactive. Also, the AC50 in [12] is 12.5 µM (active).

As for `CCCCCCCCCCCCCO`, the result in [1], in assay [2], in [4], in assay [6], in assay [7] and in assay [8] was inactive. Moreover, the result in assay [9], in [11], in [12], in assay [14], in [15] and in [16] was inactive. Further, the result in assay [17] was inactive. In addition, the figures for the AC50 in assay [3], in assay [5] and in [10] were 34.3 µM (active), 8.99 µM (active) and 34.3 µM (active), respectively.

Regarding `NCC1(Cc2noc(=O)[nH]2)CCCCC1`, the compound was classed as inactive in assay [2], in [3], in assay [4], in assay [5], in [6] and in [7]. Besides, the call in [8], in assay [9], in assay [10], in assay [11], in assay [12] and in [13] was inactive. In addition, the result in assay [14], in [15], in [16] and in assay [17] was inactive.

On to `Nc1ccccc1N`, for which the outcome in assay [1], in assay [2], in assay [4], in assay [6], in assay [7] and in [9] was inactive. Besides, the compound was classed as inactive in [13], in [15] and in assay [16]. In addition, the AC50 was 41.3 µM (active) in [5]; 38.2 µM (active) in assay [8]; 23 µM (active) in assay [10]; 82.4 µM (active) in [11]; 15.7 µM (active) in [12]; 28.5 µM (active) in assay [18]. Further, the results for the AC50 in assay [14] and in [17] were 25.9 µM (active) and 50.8 µM (active), respectively.

For the compound `CCCCOC(=O)CCCCCCCCC(=O)OCCCC`, the call in assay [1], in assay [2], in assay [4], in assay [5], in [6] and in assay [7] was inactive. In addition, the compound was called inactive in assay [8], in [9], in assay [10], in assay [11], in assay [14] and in assay [15]. Further, the result in assay [16] and in [17] was inactive.

For the compound `Cc1cccc(Nc2cc(Cl)nc(SCC(=O)O)n2)c1C`, the compound was classed as inactive in assay [1], in [2], in assay [4], in assay [6], in assay [7] and in assay [8]. Moreover, the result in assay [9], in [10], in assay [14], in [15], in assay [16] and in [17] was inactive. The AC50 in assay [11] was 29.8 µM (active).

As a reminder, the AC50 is the concentration at which the activity in the assay is half-maximal.
